In PubChem BioAssay (NCATS):
Where “and” joins values, the source holds several entries; their conditions need not be identical. Identical values can stand only once. Records with an inconclusive call do not appear. Calls of active or inactive are those of the source. Calls follow the shape of the dose curve; as a rule, active = well fitted curve in the direction sought with a large enough effect; inconclusive = small, poorly fitted or top-dose-only effect, or another doubt; inactive = no such curve, though single readings can be large; an effect the other way counts as inactive or inconclusive.

Molecular target: Cytochrome P450 3A4 (Homo sapiens) (UniProt P08684)
Sequence (P08684 whole entry, looked up): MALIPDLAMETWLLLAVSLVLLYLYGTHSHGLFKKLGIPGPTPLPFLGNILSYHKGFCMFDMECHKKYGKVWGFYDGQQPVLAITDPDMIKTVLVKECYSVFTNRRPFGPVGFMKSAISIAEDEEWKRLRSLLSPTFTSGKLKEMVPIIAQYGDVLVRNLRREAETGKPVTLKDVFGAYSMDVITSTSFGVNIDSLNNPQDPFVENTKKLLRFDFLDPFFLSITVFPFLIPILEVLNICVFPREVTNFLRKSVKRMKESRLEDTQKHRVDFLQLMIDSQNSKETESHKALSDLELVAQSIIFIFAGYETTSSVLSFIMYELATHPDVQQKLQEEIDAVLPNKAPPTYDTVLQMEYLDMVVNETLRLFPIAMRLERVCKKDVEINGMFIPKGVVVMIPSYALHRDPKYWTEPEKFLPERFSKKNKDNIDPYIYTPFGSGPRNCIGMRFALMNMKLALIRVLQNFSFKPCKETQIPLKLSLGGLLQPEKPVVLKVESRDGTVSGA
Assay: qHTS Assay for Activators of Cytochrome P450 3A4 (AID 885); also: nearly all actives have a fitted effect of over 65% in size
Conditions: recombinant CYP3A4, Luciferin-PPXE luminescence, 60 min; series mostly up to 57.1 µM; activity change, positive = activation: at the top concentration
Outline: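 Luminescent readout of luciferin formed from 25 uM Luciferin-PPXE (KM level) by 20 nM CYP3A4 in 200 mM KPO4, with 60 min NADPH-driven reaction at room temperature after 10 min compound exposure. Ketoconazole (57 uM) defined 100% inhibition.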

Row | SMILES | activity change, positive = activation
1 | COc1ccc(-c2ccc3c(n2)CCCN3C[C@H](O)CN2CCCc3nc(-c4ccc(Br)cc4)ccc32)cc1 | -31.9% [at 11.4 µM] (inactive)
2 | CCN1C(=O)[C@H]2[C@H]3[C@H](O)[C@H](O)C/C(=N/O[C@@H](C)c4cn([C@H](CO)Cc5ccccc5)nn4)[C@@H]3CC[C@@H]2C1=O | -35.2% [at 11.4 µM] (inactive) and -33% [at 11.4 µM] (inactive)
3 | CCCNC(=O)OC[C@@H]1O[C@H](CCON=C(C)C)C=C[C@@H]1Oc1ccc(OC)cc1 | -58.2% [at 11.4 µM] (inactive)
4 | C/C(CCN1CCc2nc(-c3ccccc3)c(-c3ccccc3)cc2C1)=N\O[C@@H](C)c1cn([C@H](CO)Cc2ccccc2)nn1 | -54.2% [at 11.4 µM] (inactive) and -52.4% [at 11.4 µM] (inactive)
5 | COc1ccc(COC(=O)N/N=C2/C[C@@H](O)[C@@H](O)[C@@H]3[C@@H]4C(=O)N(c5cccc(Oc6ccccc6)c5)C(=O)[C@H]4CC[C@@H]23)cc1 | -30.5% [at 11.4 µM] (inactive)
6 | CO[C@H]1COC(=O)C/C=C\[C@@H](C)COC(=O)[C@@H](OCc2ccccc2)/C=C\[C@@H]1C | -63.8% [at 11.4 µM] (inactive)
7 | C/C(CCN1CCCCc2nc(C)c(C)cc21)=N\OC[C@@H](C)[C@H](OCc1ccccc1)C(C)C | -49.2% [at 11.4 µM] (inactive)
8 | CC(C)=CCC/C(C)=C/CO/N=C1/[C@H]2O[C@@H]2[C@@H](O)[C@H]2[C@H]1CCn1c(=O)n(Cc3cc4c(cc3Cl)OCO4)c(=O)n12 | -56.5% [at 11.4 µM] (inactive)
9 | C/C(CCN1CCc2nc(-c3ccccc3)c(-c3ccccc3)cc2C1)=N\O[C@@H](C)CN1CCCc2nc(C)c(C)cc21 | -58.8% [at 11.4 µM] (inactive)
10 | C/C(CCN1CCc2nc(-c3ccccc3)c(-c3ccccc3)cc2C1)=N\O[C@@H](C)c1cc(-c2c(C)cc(C)cc2C)no1 | -63.5% [at 11.4 µM] (inactive)
11 | C#CCCCO/N=C1/C[C@@H](O)[C@@H](O)[C@@H]2[C@@H]3C(=O)N(C4CCCCC4)C(=O)[C@H]3CC[C@H]12 | -57% [at 11.4 µM] (inactive)

Molecular target: Cytochrome P450 2D6 (Homo sapiens) (UniProt P10635)
Sequence (P10635 whole entry, looked up): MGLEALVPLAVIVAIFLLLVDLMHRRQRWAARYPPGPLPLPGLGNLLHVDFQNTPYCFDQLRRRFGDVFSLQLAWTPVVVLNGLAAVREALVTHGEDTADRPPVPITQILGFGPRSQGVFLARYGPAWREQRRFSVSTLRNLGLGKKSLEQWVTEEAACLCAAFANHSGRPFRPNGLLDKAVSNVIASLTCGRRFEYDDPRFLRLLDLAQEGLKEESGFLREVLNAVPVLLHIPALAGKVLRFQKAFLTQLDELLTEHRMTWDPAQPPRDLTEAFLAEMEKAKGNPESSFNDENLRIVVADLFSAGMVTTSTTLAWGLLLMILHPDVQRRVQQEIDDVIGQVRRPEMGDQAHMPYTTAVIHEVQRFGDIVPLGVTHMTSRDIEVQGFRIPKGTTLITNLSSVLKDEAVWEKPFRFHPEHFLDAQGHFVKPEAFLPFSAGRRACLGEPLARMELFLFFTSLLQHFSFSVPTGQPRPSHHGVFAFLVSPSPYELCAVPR
Assay: qHTS Assay for Inhibitors and Substrates of Cytochrome P450 2D6 (AID 891); also: nearly all actives have a fitted effect of over 60% in size; also: potency is read from the fitted curve at half-maximal effect;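 as to activity change, negative = inhibition: luciferin methyl ether substrate demethylated by CYP2D6 with NADPH regeneration; % is scaled to controls: 0 for no effect and ±100 for the full control effect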
Conditions: recombinant CYP2D6, luciferin-ME EGE luminescence; series mostly up to 11.4 µM; activity change, negative = inhibition: at the top concentration
Outline: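 Luminescent read-out of luciferin formed by 5 nM human CYP2D6 demethylating 30 uM Luciferin-ME EGE (Km level) over 60 min at room temperature after NADPH regeneration addition. Data normalized to full inhibition by 1.43 uM quinidine.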

Row | SMILES | activity change, negative = inhibition | Potency
12 | CC(C)(C)N1C(=O)[C@H]2[C@@H]3[C@H](O)[C@H](O)CC(=O)[C@H]3CC[C@H]2C1=O | 26.7% (inactive) | –
13 | CO[C@@H]1COC(=O)C/C=C\[C@H](C)COC(=O)[C@H](C)NC(=O)C/C=C\[C@H]1C | 27.4% (inactive) | –
14 | CC(=O)OC[C@H]1O[C@@H](O/N=C\[C@@H](C)[C@H](OCc2ccccc2)C(C)C)[C@H](OC(C)=O)[C@@H](OC(C)=O)[C@H]1OC(C)=O | – | 3.98 µM (active)
15 | CC(=O)OC[C@@H]1O[C@@H](O/N=C2/C[C@@H](O)[C@@H](O)[C@@H]3[C@@H]4C(=O)N(Cc5ccccc5)C(=O)[C@H]4CC[C@@H]23)[C@H](OC(C)=O)[C@H](OC(C)=O)[C@@H]1OC(C)=O | – | 3.98 µM (active)
16 | CC(C)c1ccc2c(c1)CC[C@@H]1[C@@](C)(CN)CCC[C@@]21C | – | 1 µM (active)
17 | CO/N=C(\C)CCN1CCCc2nc(C)c(C)cc21 | – | 3.98 µM (active)
18 | CCOC(=O)N/N=C1/C[C@@H](O)[C@@H](O)[C@@H]2[C@@H]3C(=O)N(C4CCCCC4)C(=O)[C@H]3CC[C@@H]12 | 26.9% (inactive) | –
19 | CO[C@@H]1COC(=O)CCC[C@@H](C)[C@H](OC)COC(=O)CCC[C@H]1C | 34.5% (inactive) | –
20 | CCN1C(=O)[C@H]2[C@@H]3[C@H](O)C=CC(=O)[C@H]3CC[C@H]2C1=O | 30% (inactive) | –
21 | CCOC(=O)CCN1C(=O)[C@H]2[C@H]3[C@H](O)[C@H](O)C/C(=N/O[C@@H]4O[C@@H](COC(C)=O)[C@@H](OC(C)=O)[C@@H](OC(C)=O)[C@H]4OC(C)=O)[C@@H]3CC[C@@H]2C1=O | – | 3.16 µM (active)
22 | CCOC(=O)N/N=C1/C[C@@H](O)[C@@H](O)[C@@H]2[C@@H]3C(=O)N(Cc4ccccc4)C(=O)[C@H]3CC[C@@H]12 | 21.6% (inactive) | –
23 | CC(C)=CCC/C(C)=C/CO/N=C1/C[C@@H](O)[C@@H](O)[C@@H]2[C@@H]3C(=O)N(C(C)(C)C)C(=O)[C@H]3CC[C@H]12 | 32.2% (inactive) | –
24 | CC(=O)OC[C@H]1O[C@@H](ON=C(C)C)[C@H](OC(C)=O)[C@@H](OC(C)=O)[C@H]1OC(C)=O | – | 3.16 µM (active)
25 | O=C1[C@@H]2[C@H]3[C@H](O)[C@H](O)C/C(=N/OCc4ccccc4)[C@@H]3CC[C@H]2C(=O)N1c1ccc(F)cc1F | 25.4% (inactive) | –
26 | CO[C@H]1COC(=O)CCC[C@H](C)[C@H](OC)COC(=O)C/C=C\[C@@H]1C | 23.2% (inactive) | –
27 | CC(C)=CCC/C(C)=C/CO/N=C1/C[C@@H](O)[C@@H](O)[C@@H]2[C@@H]3C(=O)N(C[C@@H]4CCCO4)C(=O)[C@H]3CC[C@@H]12 | 26.3% (inactive) | –
28 | CCN1C(=O)[C@H]2[C@H]3[C@H](O)[C@H](O)C/C(=N/O[C@@H]4O[C@H](COC(C)=O)[C@@H](OC(C)=O)[C@H](OC(C)=O)[C@H]4OC(C)=O)[C@@H]3CC[C@@H]2C1=O | – | 3.98 µM (active)
29 | CC(C)=NOC[C@@H](O)COCc1ccco1 | 28.9% (inactive) | –
30 | CCc1cc2c(nc1CC)CCN(CC/C(C)=N/O[C@@H]1O[C@H](COC(C)=O)[C@H](OC(C)=O)[C@H](OC(C)=O)[C@H]1OC(C)=O)C2 | – | 3.98 µM (active)
31 | CC(=O)OC[C@@H]1O[C@@H](O/N=C2/C[C@@H](O)[C@@H](O)[C@@H]3[C@@H]4C(=O)N(C5CCCCC5)C(=O)[C@H]4CC[C@H]23)[C@H](OC(C)=O)[C@H](OC(C)=O)[C@@H]1OC(C)=O | – | 3.98 µM (active)
32 | CC(C)[C@H](NC(=O)OC(C)(C)C)[C@@H](O)CC(=O)OC(C)(C)C | – | 3.16 µM (active)
33 | COC(=O)C/C=C\[C@@H](C)[C@@H](/C=N\OC[C@@H](O)COCc1ccco1)OC | 30.1% (inactive) | –
34 | CCOC(=O)CCN1C(=O)[C@H]2[C@H]3[C@H](O)[C@H](O)C/C(=N/O[C@@H]4O[C@@H](COC(C)=O)[C@@H](OC(C)=O)[C@@H](OC(C)=O)[C@H]4OC(C)=O)[C@H]3CC[C@@H]2C1=O | – | 3.16 µM (active)
35 | O=C(N/N=C1/C[C@@H](O)[C@@H](O)[C@@H]2[C@@H]3C(=O)N(Cc4ccccc4)C(=O)[C@H]3CC[C@H]12)OCc1ccccc1 | 23.2% (inactive) | –
36 | CO[C@@H]1COC(=O)CC=C[C@@H](C)[C@@H]2C=C[C@H](O)[C@@H](COC(=O)[C@H](C)NC(=O)CC=C[C@H]1C)O2 | 36.6% (inactive) | –
37 | CC(=O)OC[C@@H]1O[C@H](C/C=N\O[C@@H]2O[C@H](COC(C)=O)[C@@H](OC(C)=O)[C@H](OC(C)=O)[C@H]2OC(C)=O)C=C[C@@H]1OC(C)=O | – | 3.98 µM (active)
38 | CC(=O)OC[C@@H]1O[C@@H](O/N=C2/C[C@@H](O)[C@@H](O)[C@@H]3[C@@H]4C(=O)N(Cc5ccccc5)C(=O)[C@H]4CC[C@H]23)[C@H](OC(C)=O)[C@H](OC(C)=O)[C@@H]1OC(C)=O | – | 3.16 µM (active)
39 | C#CCCCO/N=C1/[C@H]2O[C@@H]2[C@@H](O)[C@H]2[C@H]1CCn1c(=O)n(C)c(=O)n12 | 25.2% (inactive) | –
40 | CC(=O)OC[C@@H]1O[C@@H](O/N=C2/C[C@@H](O)[C@@H](O)[C@@H]3[C@H]4C(=O)N(c5ccc(F)cc5F)C(=O)[C@@H]4CC[C@H]23)[C@H](OC(C)=O)[C@H](OC(C)=O)[C@@H]1OC(C)=O | – | 3.16 µM (active)
